{"source": "PubChem BioAssay (NCATS)", "key": {"[1]": {"experiment": "qHTS for Inhibitors of the Functional Ribonucleoprotein Complex (vRNP) of Lymphocytic Choriomeningitis Arenaviruses (LCMV): Viability assay - alamar blue signal for LCMV Primary Screen (AID 1347085; calls by dose curve; tested in HEK293 reporter line; note: nearly all actives have a fitted effect of over 80% in size; note: potency is the fitted concentration of half-maximal effect)"}, "[2]": {"target": "Nucleoprotein (Lymphocytic choriomeningitis virus (strain Armstrong)) (UniProt P09992)", "sequence (P09992 whole entry, looked up)": "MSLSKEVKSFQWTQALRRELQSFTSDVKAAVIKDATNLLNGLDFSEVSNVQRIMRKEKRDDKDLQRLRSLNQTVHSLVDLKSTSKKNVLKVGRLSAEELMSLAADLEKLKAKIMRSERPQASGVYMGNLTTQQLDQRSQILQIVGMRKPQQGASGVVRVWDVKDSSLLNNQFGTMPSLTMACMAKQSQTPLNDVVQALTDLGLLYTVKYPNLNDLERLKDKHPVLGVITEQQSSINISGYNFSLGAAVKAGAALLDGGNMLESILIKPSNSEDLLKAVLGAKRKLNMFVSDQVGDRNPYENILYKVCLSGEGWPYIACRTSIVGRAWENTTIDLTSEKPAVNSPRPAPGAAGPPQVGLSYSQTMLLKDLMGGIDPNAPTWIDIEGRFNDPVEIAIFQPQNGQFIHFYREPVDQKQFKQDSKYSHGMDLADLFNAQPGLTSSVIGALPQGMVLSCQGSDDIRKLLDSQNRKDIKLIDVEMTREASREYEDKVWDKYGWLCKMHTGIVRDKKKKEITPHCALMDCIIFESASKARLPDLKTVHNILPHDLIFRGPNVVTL", "experiment": "qHTS for Inhibitors of the Functional Ribonucleoprotein Complex (vRNP) of Lymphocytic Choriomeningitis Arenaviruses (LCMV): LCMV Primary Screen - GLuc reporter signal (AID 1347086); note: nearly all actives have a fitted effect of over 70% in size; note: potency is the fitted concentration of half-maximal effect"}, "[3]": {"experiment": "Cytotoxicity counterscreen for inhibitors of SARS-CoV-2 cell entry (AID 1645845); note: nearly all actives have a fitted effect of over 50% in size", "how_it_was_run": "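Expi293F/hACE2 cells seeded overnight; cpd pin-transferred in DMSO, 1 h preincubation, + media, 48 h 37 C 5% CO2; ATPLite 1step luminescence; normalized to cells and no cells.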"}, "[4]": {"experiment": "Primary qHTS to identify inhibitors of SARS-CoV-2 cell entry (AID 1645846); note: nearly all actives have a fitted effect of over 45% in size; note: potency is the fitted concentration of half-maximal effect", "conditions": "activity change, negative = inhibition: at 57.1 µM (top of the series) unless noted", "how_it_was_run": "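Entry measured by luciferase signal 48 h after adding SARS-CoV-2-S pseudotyped MLV particles to HEK293-ACE2 cells preincubated 1 h with compounds. Normalisation: bald particles and spike particles.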"}, "[5]": {"experiment": "Inducers of the Endoplasmic Reticulum Stress Response (ERSR) in human glioma: Validation (AID 504836; active = well fitted curve in the direction sought with a large enough effect; an effect the other way counts as inactive or inconclusive)", "how_it_was_run": "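Stably transfected U87-MG human glioma cells carrying a GRP78-based luminescent sensor were seeded at 1000 cells/well, pin-dosed with compounds and incubated 16 h. Luciferase reagent was then added, and end-point luminescence was read after 10 min at room temperature.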"}, "[6]": {"target": "Alpha-galactosidase (Coffea arabica) (UniProt Q42656)", "sequence (Q42656 whole entry, looked up)": "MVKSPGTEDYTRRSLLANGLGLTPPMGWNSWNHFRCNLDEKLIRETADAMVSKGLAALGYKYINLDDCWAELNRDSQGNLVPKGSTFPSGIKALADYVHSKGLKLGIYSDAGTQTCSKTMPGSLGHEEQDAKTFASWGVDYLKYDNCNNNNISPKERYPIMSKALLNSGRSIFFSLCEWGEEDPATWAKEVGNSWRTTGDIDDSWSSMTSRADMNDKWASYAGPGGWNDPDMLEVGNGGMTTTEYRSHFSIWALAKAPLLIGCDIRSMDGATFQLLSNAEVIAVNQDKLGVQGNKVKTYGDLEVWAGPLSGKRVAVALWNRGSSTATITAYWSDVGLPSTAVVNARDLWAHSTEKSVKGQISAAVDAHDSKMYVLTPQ", "experiment": "Counterscreen for Glucocerebrosidase Inhibitors: qHTS Assay for Coffee Bean alpha-Galactosidase at pH 4.5 (AID 957; active = well fitted curve in the direction sought with a large enough effect; an effect the other way counts as inactive or inconclusive)", "how_it_was_run": "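Coffee bean enzyme (2 nM) with 80 uM 4-methylumbelliferyl alpha-D-galactopyranoside in 50 mM citric acid, 0.005% Tween-20, pH 4.5, 20 min at room temperature; compounds 0.7 nM–77 uM. Stopped at pH 10, fluorescence 365/440 nm; AC50 from Hill fits.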"}, "[7]": {"target": "Alpha-galactosidase (Coffea arabica) (UniProt Q42656)", "experiment": "Counterscreen for Glucocerebrosidase Inhibitors: qHTS Assay for Coffee Bean alpha-Galactosidase at pH 5.9 (AID 998; active = well fitted curve in the direction sought with a large enough effect; an effect the other way counts as inactive or inconclusive)", "how_it_was_run": "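Green coffee bean enzyme (2 nM final) was incubated with compounds (0.7 nM–77 uM) and 4-methylumbelliferyl alpha-D-galactopyranoside (80 uM) in citrate buffer pH 5.9, 20 min at room temperature. High-pH stop; fluorescence 365/440 nm; AC50 from Hill fits.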"}, "[8]": {"experiment": "Confirmatory qHTS for VERO E6 Cytotoxicity Assay: Counterscreen for SARS-CoV-2 CPE Assay (AID 1508605); note: nearly all actives have a fitted effect of over 60% in size"}, "[9]": {"experiment": "Primary qHTS for Huh7 cytotoxicity: counterscreen for inhibitors of MERS-S pseudotyped particle cell entry (AID 1479147)", "conditions": "outcome: at 57.1 µM (top of the series) unless noted"}, "[10]": {"experiment": "Primary qHTS for inhibitors of MERS-S pseudo-typed particle cell entry (AID 1479149); note: nearly all actives have a fitted effect of over 60% in size"}, "[11]": {"experiment": "Primary qHTS for Vero E6 cytotoxicity: counterscreen for inhibitors of SARS-S pseudo-typed particle cell entry (AID 1479150)", "conditions": "outcome: at 57.1 µM (top of the series) unless noted"}, "[12]": {"experiment": "Confirmatory qHTS to identify inhibitors of SARS-CoV-2 cell entry (AID 1645844); note: potency is the fitted concentration of half-maximal effect; nearly all actives have a fitted effect of over 45% in size", "how_it_was_run": "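HEK293-ACE2 cells (Expi293F stably expressing human ACE2) were pretreated with compounds for 1 hr at 37C, then infected with MLV-based particles carrying Wuhan-Hu-1 spike (C-terminal 19-aa truncation). Luciferase luminescence read after 48 hr; normalized to spike PP (100%) and bald PP (0%).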"}, "[13]": {"experiment": "VSVG counterscreen qHTS to identify inhibitors of SARS-CoV-2 cell entry (AID 1645847); note: potency is the fitted concentration of half-maximal effect; nearly all actives have a fitted effect of over 65% in size", "how_it_was_run": "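Luminescence read after 48 h infection at 37 C with VSV-G-pseudotyped MLV particles, following 1 h compound exposure of Expi293F cells stably expressing human ACE2; scaled between bald particle and VSV-G particle wells.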"}, "[14]": {"experiment": "qHTS profiling of the MIPE4 collection as inhibitors of Plasmodium falciparum (3D7) proliferation (AID 743344; call rule not given here)", "conditions": "P. falciparum 3D7 in erythrocytes, SYBR Green DNA fluorescence, 72 h; at 28.5 µM (top of the series) unless noted", "how_it_was_run": "(§1)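 Erythrocytes infected with P. falciparum (0.3% parasitemia, 2.5% hematocrit) incubated with compounds 72 h at 37 C, 5% CO2. Lysis with saponin/Triton buffer containing SYBR Green I, overnight at room temperature in the dark; DNA fluorescence (485/535 nm) normalised to 0.29 uM artemisinin and DMSO.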"}, "[15]": {"experiment": "qHTS profiling of the MIPE4 collection as inhibitors of Plasmodium falciparum (DD2) proliferation (AID 743345; call rule not given here)", "conditions": "P. falciparum Dd2 in erythrocytes, SYBR Green DNA, 72 h; at 28.5 µM (top of the series) unless noted", "how_it_was_run": "as §1"}, "[16]": {"experiment": "qHTS profiling of the MIPE4 collection as inhibitors of Plasmodium falciparum (DD2) proliferation (Rep 2) (AID 743346; call rule not given here)", "conditions": "P. falciparum Dd2 in erythrocytes, SYBR Green DNA, 72 h; at 28.5 µM (top of the series) unless noted", "how_it_was_run": "as §1"}}, "note": "Records with an inconclusive call do not appear. Where a call stands in place of a potency, no number is given. Active and inactive are the calls of the source. Unless noted, calls come from the whole dose curve.", "data": [{"compound": "CCCCCC(=O)N[C@@H](c1ccccc1)[C@@H](O)C(=O)O[C@H]1C[C@@]2(O)[C@@H](OC(=O)c3ccccc3)C3[C@](C)(C(=O)[C@H](OC(C)=O)C(=C1C)C2(C)C)[C@@H](O)C[C@H]1OC[C@@]31OC(C)=O", "note": "(stereo partly specified)", "values": [{"measurement": "Potency", "setting": "[1]", "result": "inactive"}, {"measurement": "Potency", "setting": "[2]", "result": "inactive"}]}, {"compound": "NS(=O)(=O)c1ccc(NC2=CC(=O)c3ccccc3C2=O)cc1", "values": [{"measurement": "Potency", "setting": "[1]", "result": "38.5 µM (active)"}, {"measurement": "Potency", "setting": "[2]", "result": "12.2 µM (active)"}, {"measurement": "Potency", "setting": "[3]", "result": "inactive"}, {"measurement": "Potency", "setting": "[4]", "result": "inactive"}]}, {"compound": "O=C1NC(=O)/C(=C/c2ccc3nccnc3c2)S1", "values": [{"measurement": "outcome", "setting": "[5]", "result": "inactive"}, {"measurement": "Potency", "setting": "[1]", "result": "inactive"}, {"measurement": "Potency", "setting": "[3]", "result": "inactive"}, {"measurement": "Potency", "setting": "[4]", "result": "inactive"}]}, {"compound": "COc1ccc(-c2coc3cc(O)cc(O)c3c2=O)cc1", "values": [{"measurement": "Potency", "setting": "[2]", "result": "inactive"}, {"measurement": "Potency", "setting": "[3]", "result": "inactive"}]}, {"compound": "NC(=O)c1nnn(Cc2cc(Cl)c(C(=O)c3ccc(Cl)cc3)c(Cl)c2)c1N", "values": [{"measurement": "Potency", "setting": "[1]", "result": "inactive"}, {"measurement": "Potency", "setting": "[2]", "result": "inactive"}]}, {"compound": "CCCC(=O)OCCC(C)C", "values": [{"measurement": "Potency", "setting": "[1]", "result": "inactive"}, {"measurement": "Potency", "setting": "[2]", "result": "inactive"}]}, {"compound": "CCOC(=O)N[C@@H]1CC[C@@H]2[C@@H](C1)C[C@H]1C(=O)O[C@H](C)[C@H]1[C@@H]2C=Cc1ccc(-c2cccc(F)c2)cn1", "values": [{"measurement": "Potency", "setting": "[1]", "result": "5.44 µM (active)"}]}, {"compound": "CC1(C)CNc2cc(NC(=O)c3cccnc3NCc3ccncc3)ccc21", "values": [{"measurement": "Potency", "setting": "[1]", "result": "34.3 µM (active)"}, {"measurement": "Potency", "setting": "[3]", "result": "inactive"}, {"measurement": "Potency", "setting": "[4]", "result": "inactive"}]}, {"compound": "COc1cc2c(NC3CCN(C(C)C)CC3)nc(C3CCCCC3)nc2cc1OCCCN1CCCC1", "values": [{"measurement": "Potency", "setting": "[1]", "result": "38.5 µM (active)"}, {"measurement": "Potency", "setting": "[4]", "result": "8.91 µM (active)"}]}, {"compound": "CCN(CC)CCOc1ccc(C(=C(Cl)c2ccccc2)c2ccccc2)cc1", "values": [{"measurement": "Potency", "setting": "[2]", "result": "inactive"}]}, {"compound": "O=C1Cc2c([nH]c3ccc(Br)cc23)-c2ccccc2N1", "values": [{"measurement": "outcome", "setting": "[6]", "result": "inactive"}, {"measurement": "outcome", "setting": "[7]", "result": "inactive"}, {"measurement": "Potency", "setting": "[1]", "result": "inactive"}, {"measurement": "Potency", "setting": "[2]", "result": "inactive"}]}, {"compound": "C[C@@]1(c2cc(-c3cncnc3)c(F)cc2F)CCSC(N)=N1", "values": [{"measurement": "Potency", "setting": "[1]", "result": "13.7 µM (active)"}, {"measurement": "Potency", "setting": "[3]", "result": "inactive"}, {"measurement": "activity change, negative = inhibition", "setting": "[4]", "result": -2.33, "unit": "%"}]}, {"compound": "CC1(C)CC(=O)c2c(C(F)(F)F)nn(-c3ccc(C(N)=O)c(NC4CCC(OC(=O)CN)CC4)c3)c2C1", "note": "(stereo unspecified)", "values": [{"measurement": "Potency", "setting": "[1]", "result": "0.769 µM (active)"}, {"measurement": "Potency", "setting": "[2]", "result": "0.611 µM (active)"}, {"measurement": "Potency", "setting": "[8]", "result": "inactive"}, {"measurement": "activity change, negative = inhibition", "setting": "[4]", "result": -89, "unit": "%"}]}, {"compound": "C[C@@]12C=Cc3occc3[C@H]1CC[C@@]13C[C@@H](CC[C@H]12)[C@@](O)(CO)C3", "values": [{"measurement": "Potency", "setting": "[1]", "result": "inactive"}, {"measurement": "Potency", "setting": "[2]", "result": "inactive"}]}, {"compound": "Cc1ccc(O)c(N=Nc2ccccc2)n1", "values": [{"measurement": "outcome", "setting": "[6]", "result": "inactive"}, {"measurement": "outcome", "setting": "[7]", "result": "inactive"}, {"measurement": "outcome", "setting": "[5]", "result": "inactive"}, {"measurement": "Potency", "setting": "[1]", "result": "inactive"}, {"measurement": "Potency", "setting": "[2]", "result": "inactive"}]}, {"compound": "O=S(=O)(NCCNCC=Cc1ccc(Br)cc1)c1cccc2cnccc12", "values": [{"measurement": "Potency", "setting": "[1]", "result": "inactive"}, {"measurement": "Potency", "setting": "[2]", "result": "inactive"}]}, {"compound": "CO[C@@H]1[C@@H](OC2OC(C)C(OC3CC(C)(O)C(OC(=O)CC(C)C)C(C)O3)C(N(C)C)C2O)[C@@H](CC=O)C[C@@H](C)C(=O)/C=C\\C2O[C@H]2C[C@@H](C)OC(=O)C[C@H]1OC(C)=O", "note": "(stereo partly specified)", "values": [{"measurement": "Potency", "setting": "[1]", "result": "inactive"}, {"measurement": "Potency", "setting": "[2]", "result": "inactive"}, {"measurement": "outcome", "setting": "[9]", "result": "inactive"}, {"measurement": "Potency", "setting": "[10]", "result": "inactive"}, {"measurement": "outcome", "setting": "[11]", "result": "inactive"}, {"measurement": "Potency", "setting": "[12]", "result": "0.0152 µM (active)"}, {"measurement": "Potency", "setting": "[4]", "result": "28.2 µM (active)"}, {"measurement": "Potency", "setting": "[13]", "result": "17.1 µM (active)"}]}, {"compound": "COc1ccc2cc1Oc1ccc(cc1)C[C@H]1c3cc(c(OC)cc3CCN1C)Oc1c(OC)c(OC)cc3c1[C@H](C2)N(C)CC3", "values": [{"measurement": "parasite growth, % of DMSO control", "setting": "[14]", "result": 31.2, "unit": "%"}, {"measurement": "parasite growth remaining, % of DMSO control (lower = more inhibition)", "setting": "[15]", "result": 72.6, "unit": "%"}, {"measurement": "parasite growth, % of control (lower = inhibition)", "setting": "[16]", "result": 50.7, "unit": "%"}, {"measurement": "Potency", "setting": "[1]", "result": "inactive"}]}, {"compound": "COC(=O)C12OCC34C(CC5C(C)=C(O)C(=O)CC5(C)C3C(O)C1O)OC(=O)C(OC(=O)C=C(C)C)C24", "note": "(stereo unspecified)", "values": [{"measurement": "Potency", "setting": "[2]", "result": "inactive"}]}]}
